Screening data (PubChem)
Compounds with a hit are over-represented: about 0.9% of the library has one in this group of screens.
CDC25B CDK2 inh = primary biochemical HTRF screen for blockers of M-phase inducer phosphatase 2 binding to CDK2/cyclin A. P30305+P24941. HTRF CDC25B-CDK2/CyclinA binding, anti-His/anti-Flag; stronger effect = higher value. z-score (concentration not given with the values). hit rate 0.72% among 94,000; in the data active means z-score above about 3.2
HIV TAR-Tat = TAR RNA-Tat peptide displacers, HIV-1, primary screen, biochemical, FRET, FAM/TAMRA-labeled Tat | z-score (no concentration beside the values) | AID 1259389, 2018 | hit rate 0.6% among 100,000 | HIV-1 TAR RNA, Tat peptide displacement FRET; stronger effect = higher value; active means z-score of 3 or more in at least 2 runs
Numbers without * were called inactive.

Cc1cccc(N2CSC3=C(C#N)C(c4ccc(C)o4)CC(=O)N3C2)c1 (stereo not given) was read as CDC25B CDK2 inh -0.48 and HIV TAR-Tat -1.
CSc1ccc(C2CC(=O)N3CN(Cc4ccccc4)CSC3=C2C#N)cc1 (stereo not given) was read as CDC25B CDK2 inh 1.5 and HIV TAR-Tat -2.2.
CCC(C)(C)NS(=O)(=O)c1cc2[nH]c(=O)c(=O)[nH]c2cc1C was read as HIV TAR-Tat 0.97.
`CC(=O)N1N=C(CSc2nnc(-c3ccccc3)n2-c2ccccc2)OC1c1ccc(C)o1` (stereo not given) gave HIV TAR-Tat 0.39.
CC(C)(C)n1cnc2cc(NCc3ccco3)ccc21 was read as CDC25B CDK2 inh 0.72 and HIV TAR-Tat 1.4.
Cc1cc2nc(CSc3ccccc3N)c(=O)[nH]c2cc1C was read as HIV TAR-Tat -0.63.
For CC(C)CNC(=O)C(=O)NCC(c1ccco1)S(=O)(=O)c1ccc(F)cc1 (stereo not given) the results were HIV TAR-Tat 2.2.
Screening CC(C)Cc1nnc2sc(NC(=O)c3ccco3)nn12 returned CDC25B CDK2 inh -0.44 and HIV TAR-Tat 11*.
`CCCC(=O)N1c2ccccc2C(=C2SC(C(=O)OC)=C(C(=O)OC)S2)C(=S)C1(C)C` gave CDC25B CDK2 inh -4.6 and HIV TAR-Tat 0.88.
CS(=O)(=O)n1nc(-c2ccco2)nc1NCc1ccc(Br)cc1 was read as CDC25B CDK2 inh 0.02 and HIV TAR-Tat 0.8.
c1ccc(-c2nc3c4ccccc4nc(NCCN4CCCC4)n3n2)cc1 was read as CDC25B CDK2 inh -2.6.
`CC1(C)CC(=O)C2=C(C1)Nc1ccccc1NC2c1cc(F)cc(F)c1` (stereo not given) gave CDC25B CDK2 inh -1.6.
Oc1cc(O)cc(/C=C/c2ccc(O)c(O)c2)c1 was read as CDC25B CDK2 inh 1.7 and HIV TAR-Tat 37*.
For CC(C)(C)NC(=O)c1oc2ccccc2c1NC(=O)c1cccs1 the results were HIV TAR-Tat 1.7.
Screening CCOc1ccc(NC(=O)Nc2nnc(N(C)C3CCCCC3)s2)cc1 returned CDC25B CDK2 inh -0.41 and HIV TAR-Tat 2.8.
For COc1cccc(-c2nc3c(c(=O)[nH]2)Cc2cc(Cl)ccc2O3)c1OC the results were CDC25B CDK2 inh -0.63 and HIV TAR-Tat 0.76.
Cc1ccc(N2CSC3=C(C#N)C(c4cccc(F)c4)CC(=O)N3C2)cc1 (stereo not given) was read as CDC25B CDK2 inh 4.7* and HIV TAR-Tat -1.2.
For CCOC(=O)c1c(NC(=O)COCc2cc(-c3cccs3)on2)sc(C)c1C the results were HIV TAR-Tat 1.9.
Cc1ccc(C)n1-c1ccc(Cl)c(C(=O)NN)c1 was read as CDC25B CDK2 inh 19*.
`N#CC1=C2SCN(c3cccc(Cl)c3)CN2C(=O)CC1c1cccc(F)c1` (stereo not given) gave CDC25B CDK2 inh 8.4* and HIV TAR-Tat -1.7.
For CC(=O)Nc1cccc(OCc2cc(=O)n3oc(C)cc3n2)c1 the results were CDC25B CDK2 inh -2 and HIV TAR-Tat 8.1*.
Screening CN(C)CCCNc1cc(N2CCOCC2)c2noc3c2c1C(=O)c1ccccc1-3 returned CDC25B CDK2 inh -2.6 and HIV TAR-Tat 12*.
N#CC1=C2SCN(c3ccc(F)cc3)CN2C(=O)CC1c1cccc(F)c1 (stereo not given) was read as CDC25B CDK2 inh 6.4* and HIV TAR-Tat -3.9.
`CCCCC1CCC(C(=O)NCC(c2ccco2)N2CCCC2)CC1` (stereo not given) gave CDC25B CDK2 inh -0.57 and HIV TAR-Tat -0.34.
CC1CCCCN1CCN1C(=O)c2ccc(-c3ccco3)n2CC1(C)C(=O)NC1CCCCC1 (stereo not given) was read as HIV TAR-Tat -3.2.
`O=C(CCS(=O)(=O)c1cccc2nsnc12)NCc1ccccn1` gave CDC25B CDK2 inh -0.5 and HIV TAR-Tat -0.7.
For FC(F)(F)c1nc2ccncc2n1Cc1ccccc1 the results were HIV TAR-Tat 0.7.
Cc1cccc(-c2nc3c4c(C)c(C)n(-c5cc(C)ccn5)c4ncn3n2)c1 was read as CDC25B CDK2 inh -1.9 and HIV TAR-Tat 1.9.
Cn1ncc2c(Nc3ccc(F)c(F)c3)ncnc21 was read as HIV TAR-Tat 1.8.
For Cc1nc2nc(-c3ccco3)[nH]n2c(=O)c1Cc1ccccc1 the results were CDC25B CDK2 inh 13* and HIV TAR-Tat 1.1.
CCc1nn2c(=O)cc(COC(=O)CSc3ccccc3)nc2s1 was read as HIV TAR-Tat 0.61.
Cc1cc2nc(COC(=O)C(C)C)cc(=O)n2o1 was read as HIV TAR-Tat 0.21.
For COc1ccc(Br)c(-c2nnc(-c3cccc(Cl)c3)o2)c1 the results were CDC25B CDK2 inh -2.4 and HIV TAR-Tat -0.41.
For C=CCOc1ccc(CNc2ccc3[nH]c(=O)[nH]c3c2)cc1OC the results were CDC25B CDK2 inh 1.2 and HIV TAR-Tat -0.17.
Screening O=C1CC(c2ccco2)CC2=C1C(c1ccco1)Nc1ccccc1N2 (stereo not given) returned CDC25B CDK2 inh -0.52 and HIV TAR-Tat 0.63.
For COc1ccc(Cl)c(Cn2cnc3c2c(=O)n(C)c(=O)n3C)c1 the results were CDC25B CDK2 inh -0.26.
Screening CCn1cnc2cc(NCc3nc4ccccc4n3C)ccc21 returned CDC25B CDK2 inh 2.5 and HIV TAR-Tat -0.54.
Screening CCc1ccccc1N1CSC2=C(C#N)C(c3ccccc3)CC(=O)N2C1 (stereo not given) returned CDC25B CDK2 inh 6.9* and HIV TAR-Tat -1.2.
COc1ccc(-c2cc(C(=O)OC(C)C)c3cc(Br)ccc3n2)cc1 was read as CDC25B CDK2 inh 15*.
Cc1ccsc1CN(C(=O)c1cccs1)C1CCS(=O)(=O)C1 (stereo not given) was read as CDC25B CDK2 inh -1.1 and HIV TAR-Tat 0.64.
For CCOCCCNc1cc(N2CCN(c3ccccc3)CC2)c2noc3c2c1C(=O)c1ccccc1-3 the results were CDC25B CDK2 inh -1.5 and HIV TAR-Tat 1.6.
For CN1C(C(=O)Nc2sc3c(c2C#N)CCC3)=CC(c2ccco2)=NS1(=O)=O the results were CDC25B CDK2 inh -0.91 and HIV TAR-Tat 6.1*.
For O=C(O)c1ccc2c(c1)[C@@H]1C=CC[C@@H]1[C@H](c1ccccc1Br)N2 the results were CDC25B CDK2 inh -0.76 and HIV TAR-Tat 0.61.
`CSc1cccc(NC(=O)CSc2nc(-c3ccc4c(c3)OCO4)nc3cc(=O)[nH]n23)c1` gave HIV TAR-Tat 22*.
N#CC1=C2SCN(Cc3ccco3)CN2C(=O)CC1c1cccc(F)c1 (stereo not given) was read as CDC25B CDK2 inh 0.33 and HIV TAR-Tat -1.2.
For O=c1c(O)c(-c2cc(O)c(O)c(O)c2)oc2cc(O)cc(O)c12 the results were CDC25B CDK2 inh -0.86 and HIV TAR-Tat 38*.
`NC(=O)c1nc(Nc2ccccc2)sc1NC(=O)Cc1cccs1` gave HIV TAR-Tat -0.59.
`COc1cccc(C2CC(=O)N3CN(c4ccc(Br)cc4)CSC3=C2C#N)c1OC` (stereo not given) gave CDC25B CDK2 inh 5.9* and HIV TAR-Tat -3.1.
